POLK inh: blocks human DNA polymerase kappa activity; Q9UBT6; purified Pol kappa, fluorescent DNA synthesis assay, 10 min; Potency, µM (top dose mostly 107 µM), actives largely listed as inhibitors; hit rate 0.53% among 400,000; AID 588579
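Readout: fluorescence, taken kinetically at 0 and 10 min. Conditions: 10 nM Pol kappa, 15 min RT compound preincubation, 50 nM substrate final. Controls: enzyme-free buffer wells.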
Pol eta inh: inhibitors of human DNA polymerase eta; Q9Y253; recombinant Pol eta, fluorescent DNA replication assay; Potency, µM (titrated, usually from 114 µM), usual class: inhibitors; hit rate 1.2% among 390,000; AID 588591
Target sequence (Q9Y253 whole entry, looked up): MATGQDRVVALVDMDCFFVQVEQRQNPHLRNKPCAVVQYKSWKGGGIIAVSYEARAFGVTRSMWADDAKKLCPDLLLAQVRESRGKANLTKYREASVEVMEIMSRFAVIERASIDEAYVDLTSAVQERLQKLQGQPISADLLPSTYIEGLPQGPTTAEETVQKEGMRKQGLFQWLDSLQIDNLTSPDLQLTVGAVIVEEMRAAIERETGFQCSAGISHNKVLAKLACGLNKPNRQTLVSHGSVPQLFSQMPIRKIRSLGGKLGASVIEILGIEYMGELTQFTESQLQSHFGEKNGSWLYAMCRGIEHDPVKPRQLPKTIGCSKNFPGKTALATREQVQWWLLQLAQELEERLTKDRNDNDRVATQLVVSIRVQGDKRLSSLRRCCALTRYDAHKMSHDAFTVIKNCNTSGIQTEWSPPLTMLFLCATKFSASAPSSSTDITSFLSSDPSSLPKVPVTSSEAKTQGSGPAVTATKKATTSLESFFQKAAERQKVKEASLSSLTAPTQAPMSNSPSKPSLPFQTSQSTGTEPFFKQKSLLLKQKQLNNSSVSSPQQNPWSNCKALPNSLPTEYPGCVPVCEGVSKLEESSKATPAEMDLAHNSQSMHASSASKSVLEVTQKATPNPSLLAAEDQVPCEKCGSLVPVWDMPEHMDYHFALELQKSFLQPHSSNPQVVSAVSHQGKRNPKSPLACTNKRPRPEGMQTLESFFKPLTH
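Pol eta (10 nM) was preincubated with compounds for 15 min at room temperature, after which fluorescent replication substrate (50 nM final) was added to start the reaction. Fluorescence was read kinetically at 0 and 10 min.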
Pol iota inh: DNA polymerase iota (human) inhibition; Potency, µM (top dose mostly 115 µM), most hits filed as inhibitors; Q9UNA4; AID 588590; Pol iota fluorescent replication assay, 10 min; hit rate 1% among 390,000
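Fluorescent replication assay read twice, at 0 min and 10 min after adding 50 nM (final) substrate. Enzyme (10 nM) and compounds were first incubated 15 min at room temperature; enzyme-free buffer wells were negative controls.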
Pol beta inh: inhibitors of human DNA polymerase beta; P06746; Pol beta primer extension/strand displacement, fluorescence kinetic; Potency, µM (top dose mostly 114 µM), actives largely listed as inhibitors; hit rate 1.3% among 340,000
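Kinetic readout of DNA synthesis with strand displacement by Pol beta. Compound and 10 nM enzyme sit 15 min at room temperature; 50 nM substrate starts the reaction, read immediately and at 10 min.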
WRN inhibitor: inhibitors of human WRN helicase; Q14191; WRN helicase unwinding, fluorescent forked duplex, kinetic; Potency, µM (titrated, usually from 114 µM), hits mostly inhibitors; hit rate 0.46% among 360,000; further: nearly all actives have a fitted effect of over 55% in size
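Enzyme (20 nM final) and test compound sit together 15 min at room temperature before substrate addition. Substrate is a single-forked duplex oligonucleotide (100 nM) labelled with fluorophore and quencher, with 2 mM ATP; helicase unwinding raises red fluorescence, read kinetically.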
Hits are given with their value; 0 = inactive; ? = inconclusive; - = no result shown; [ ] = dose if it differs, or a comment. Hits are enriched below; roughly 2.3% of the tested compounds scored in any of these assays. The call rests on the fitted dose curve; in most records, active means well fitted curve in the direction sought with a large enough effect; inconclusive means small, poorly fitted or top-dose-only effect, or another doubt; inactive means no such curve, though single readings can be large; an effect the other way counts as inactive or inconclusive.

SMILES | POLK inh | Pol eta inh | Pol iota inh | Pol beta inh | WRN inhibitor
O=c1cc(-c2ccccc2)oc2cc(O)ccc12 | 0 | 0 | 0 | - | 0
c1ccc(Cc2nnc3sc(-c4ccco4)nn23)cc1 | 79µM | 25µM | 40µM | 0 | ?
Cc1ccc2nc(-c3ccc(C)c(NC(=O)COc4ccc(Cl)cc4)c3)oc2c1 | 0 | - | 0 | - | -
O=C(O)CCc1cc(I)c(O)c(I)c1 | 0[19.4 µM] | - | - | - | -
NS(=O)(=O)c1ccc(CNS(=O)(=O)c2cc(C(=O)O)ccc2Cl)cc1 | 0 | 20µM | ? | ? | 0
CC(C)c1ccc(/C=C2\Oc3c(ccc(O)c3CN3CCN(C)CC3)C2=O)cc1 | 0 | 0 | ? | 0 | 0
Cc1ccccc1OCC(=O)NCC(=O)OCC(=O)c1ccc(-c2ccccc2)cc1 | 0 | - | 0 | - | -
COc1c(O)cc(O)cc1O | 25µM | - | - | - | -
CCn1c2ccccc2c2cc(/C=C3\C=Cc4ccccc43)ccc21 | 0 | - | 0 | - | -
Nc1nc(NCC2CCCO2)nc(NCC2CCCO2)c1[N+](=O)[O-] (stereo unspecified) | 0 | 0 | 0 | 0 | 0
O=C(CSc1nc2c([nH]c3ccccc32)c(=O)n1-c1cccc(Cl)c1)c1ccccc1 | 0 | 0 | 0 | 0 | -
CCOC(=O)CN1C(=N)N(c2nc(NC(C)C)nc(OC)n2)CC1=O | 0 | 0 | 79µM | 0 | 0[11.6 µM]
CC12CCC(=O)N1C(C(=O)Nc1cccc(S(=O)(=O)N3CCCCC3)c1)CS2 (stereo unspecified) | 0 | 0 | ? | - | 0
CC1CCN(S(=O)(=O)c2ccc(NC(=O)C3CSC4(C)CCC(=O)N34)cc2)CC1 (stereo unspecified) | 0 | 20µM | ? | - | 0[11.6 µM]
COc1ccccc1CNC(=O)CCc1c(C)c2cc3c(C)coc3cc2oc1=O | 0 | 0 | 0 | 0 | -
COc1cc(C(c2c(C)[nH][nH]c2=O)c2c(C)[nH][nH]c2=O)cc(OC)c1OC | 0 | 0 | 8.9µM | 0 | 0
Cc1cccc(NC(=O)Cn2nc(C)c3nn(-c4ccc(Cl)cc4)c(C)c3c2=O)c1C | 0 | 0 | 0 | 0 | -
O=C(CC(Cl)(Cl)Cl)N1CCN(/[N+]([O-])=N/Oc2ccc([N+](=O)[O-])cc2[N+](=O)[O-])CC1 | 0 | - | ? | - | -
COc1cccc2c1C(=O)c1c(O)c3c(c(O)c1C2=O)C[C@](O)(C(=O)CO)C[C@H]3O[C@@H]1C[C@H](N)[C@H](O)[C@H](C)O1 | 1.5µM | - | - | - | -
O=C(OCC1OC(OC(=O)c2cc(O)c(O)c(OC(=O)c3cc(O)c(O)c(O)c3)c2)[C@@H](OC(=O)c2cc(O)c(O)c(OC(=O)c3cc(O)c(O)c(O)c3)c2)C(OC(=O)c2cc(O)c(O)c(OC(=O)c3cc(O)c(O)c(O)c3)c2)C1OC(=O)c1cc(O)c(O)c(OC(=O)c2cc(O)c(O)c(O)c2)c1)c1cc(O)c(O)c(OC(=O)c2cc(O)c(O)c(O)c2)c1 (stereo partly specified) | 0.006µM | - | - | - | -
O=C(NCc1ccco1)c1cc(-c2ccco2)on1 | 0 | 0 | 89µM | 0 | 0
CN1C(C(=O)Nc2ccccn2)=C(O)c2sc(Cl)cc2S1(=O)=O | 0 | 0 | 79µM | ? | 0
Clc1ccccc1COc1ccc(/C=N/n2cnnc2)cc1 | 0 | 0 | 0 | 32µM | 0
CNc1ccc(/C=C/c2ccnc3ccccc23)cc1 | 0 | - | 0 | - | -
CC1(OC(=O)CCc2ccccc2)C(=O)C=C2C=C(c3ccsc3)OC=C2C1=O (stereo unspecified) | - | - | - | 45µM | -
SMILES | POLK inh | Pol eta inh | Pol iota inh | Pol beta inh | WRN inhibitor
O=C(Cc1ccc2ccccc2c1)NO | 0 | - | 0 | - | -
CC(=O)NS(=O)(=O)c1ccc(NC(=O)/C=C/c2ccco2)cc1 | 0 | 0 | 0 | ? | 0
Cc1cc(O)c(C(=O)/C=C/c2cccc([N+](=O)[O-])c2)c(=O)o1 | ? | 79µM | 40µM | ? | 0
CO/N=C(\C(=O)N[C@@H]1C(=O)N2C(C(=O)[O-])=C(C[n+]3cccc4c3CCC4)CS[C@H]12)c1csc(N)n1 | 0[19.4 µM] | - | - | - | -
NC(=O)c1ccc(N=Cc2c(O)ccc3ccccc23)cc1 | 0 | 0 | ? | - | 0
O=C(CSc1nnc(-c2ccco2)c(-c2ccco2)n1)Nc1ccccc1 | 20µM | 2.8µM | 5µM | 0 | 35µM
Cc1nc2c(-c3ccc(F)cc3)c(C)nn2c(C)c1CCC(=O)NCc1cccc(Cl)c1 | 0 | 0 | 0 | 0 | -
CCC(NC(C)C)C(O)c1ccc(O)c(O)c1 (stereo unspecified) | 0 | 0 | ? | 0 | -
Cc1ccccc1OCC(=O)NCC(=O)OCc1ccc2ccccc2c1 | 0 | - | 0 | - | -
CCN(CC)c1ccc(/C=C/c2sc3ccccc3[n+]2CCCCI)cc1 | ? | - | 50µM | - | -

Screening results deposited in PubChem by National Center for Advancing Translational Sciences (NCATS).
